Potency and activity, negative = inhibition data for ten compounds are collected here from PubChem BioAssay (NCATS).

For test [1], the target named is ATP-dependent 6-phosphofructokinase (Trypanosoma brucei brucei) (UniProt O15648). Nature of the test: qHTS Assay to Find Inhibitors of T. brucei phosphofructokinase: hit validation (AID 492961).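 Note: luminescence reports ADP formed as PFK phosphorylates fructose-6-phosphate with ATP; % is set by controls: 0 for no effect and ±100 for the full control effect.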 To be noted: T. brucei PFK, ADP-Glo luminescence; series mostly up to 51.4 µM. In short, it runs like this: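 Reaction: 0.1 M triethanolamine pH 8.0, 5 mM MgCl2, F6P 0.5 mM, ATP 0.1 mM, PFK 1.25 nM, 45 min RT. Read-out: ADP-Glo luminescence. Analysis: concentration-response fits, classed by r2 and efficacy.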
ATP-dependent 6-phosphofructokinase (Trypanosoma brucei brucei), sequence (O15648 whole entry, looked up): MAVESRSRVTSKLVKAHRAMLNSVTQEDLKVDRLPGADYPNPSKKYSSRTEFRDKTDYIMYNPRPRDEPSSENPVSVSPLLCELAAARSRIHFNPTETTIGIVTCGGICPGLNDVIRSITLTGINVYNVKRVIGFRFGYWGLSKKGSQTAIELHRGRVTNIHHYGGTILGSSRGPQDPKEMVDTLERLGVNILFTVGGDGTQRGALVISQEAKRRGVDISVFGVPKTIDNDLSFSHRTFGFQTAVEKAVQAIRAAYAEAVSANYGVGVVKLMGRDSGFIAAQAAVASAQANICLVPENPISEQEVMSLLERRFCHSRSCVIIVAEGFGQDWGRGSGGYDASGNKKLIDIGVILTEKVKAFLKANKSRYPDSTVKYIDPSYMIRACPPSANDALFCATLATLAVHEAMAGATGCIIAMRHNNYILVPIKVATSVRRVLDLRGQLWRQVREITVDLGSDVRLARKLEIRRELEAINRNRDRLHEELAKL
(In general: qHTS replaces the single test concentration by a dilution series.)

Test [2] is described as follows: qHTS profiling for inhibitors of Plasmodium falciparum proliferation (AID 504749).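 For activity, negative = inhibition: 0% = DMSO vehicle and full inhibition = artemisinin control.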 For all read-outs here: nearly all actives have a fitted effect of over 60% in size. Note: potency is the fitted concentration of half-maximal effect. To be noted: P. falciparum in erythrocytes, SYBR Green DNA, 72 h; for activity, negative = inhibition: at 28.7 µM (top of the series). In short, it runs like this: (§1)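 Quantitative HTS: compounds pinned into medium, infected erythrocytes added (0.3% parasitemia, 2.5% hematocrit), 72 h culture at 37 C under 5% CO2. Saponin/Triton lysis with SYBR Green I, overnight RT, then fluorescence read.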

For the next test, the system named is 3D7. The description is as above. Conditions: P. falciparum in erythrocytes, SYBR Green DNA, 72 h; series mostly up to 28.7 µM. The method in brief:
as §1

The subject of a further test is 7G8. Described as above. To be noted: P. falciparum in erythrocytes, SYBR Green DNA, 72 h; series mostly up to 28.7 µM. The method in brief:
as §1

The subject of a further test is AS120. The description is as above. Conditions: P. falciparum in erythrocytes, SYBR Green DNA, 72 h; series mostly up to 28.7 µM. In short, it runs like this: as §1
In another test the test system is ATS189. The test is described as above. Conditions: P. falciparum in erythrocytes, SYBR Green DNA, 72 h; series mostly up to 28.7 µM. In short, it runs like this: as §1
The subject of the next test is CP185. The description is as above. To be noted: P. falciparum in erythrocytes, SYBR Green DNA, 72 h; series mostly up to 28.7 µM. In short, it runs like this: as §1
The subject of the next test is CP191. The test is described as above. To be noted: P. falciparum in erythrocytes, SYBR Green DNA, 72 h; series mostly up to 28.7 µM. In short, it runs like this: as §1
The subject of the next test is CP192. The description is as above. To be noted: P. falciparum in erythrocytes, SYBR Green DNA, 72 h; series mostly up to 28.7 µM. The method in brief:
as §1

The subject of another test is CP194. Described as above. Conditions: P. falciparum in erythrocytes, SYBR Green DNA, 72 h; series mostly up to 28.7 µM. In short, it runs like this: as §1
The next test concerns CP201. The test is described as above. To be noted: P. falciparum in erythrocytes, SYBR Green DNA, 72 h; series mostly up to 28.7 µM. In short, it runs like this: as §1
A further test deals with CP203. Described as above. To be noted: P. falciparum in erythrocytes, SYBR Green DNA, 72 h; series mostly up to 28.7 µM. The method in brief: as §1
A further test deals with CP237. The description is as above. To be noted: P. falciparum in erythrocytes, SYBR Green DNA, 72 h; series mostly up to 28.7 µM. In short, it runs like this: as §1
A further test has as its system CP238. The test is described as above. To be noted: P. falciparum in erythrocytes, SYBR Green DNA, 72 h; series mostly up to 28.7 µM. In short, it runs like this: as §1
The subject of the next test is CP247. The test is described as above. To be noted: P. falciparum in erythrocytes, SYBR Green DNA, 72 h; series mostly up to 28.7 µM. In short, it runs like this: as §1
The next test concerns CP286. The test is described as above. Conditions: P. falciparum in erythrocytes, SYBR Green DNA, 72 h; series mostly up to 28.7 µM. In short, it runs like this: as §1
The test system of a further test is DFO2036. The description is as above. Conditions: P. falciparum in erythrocytes, SYBR Green DNA, 72 h; series mostly up to 28.7 µM. The method in brief:
as §1

Another test concerns DIV30. The test is described as above. Conditions: P. falciparum in erythrocytes, SYBR Green DNA, 72 h; series mostly up to 28.7 µM. In short, it runs like this: as §1
A further test has as its system HB3. Described as above. To be noted: P. falciparum in erythrocytes, SYBR Green DNA, 72 h; series mostly up to 28.7 µM. In short, it runs like this:
as §1

A further test relates to P94_40. The description is as above. Conditions: P. falciparum in erythrocytes, SYBR Green DNA, 72 h; series mostly up to 28.7 µM. The method in brief:
as §1

Results filed as inconclusive are left out. Values without a mark were called inactive. Calls of active or inactive are those of the source. Calls come from the whole dose curve; as a rule, active = well fitted curve in the direction sought with a large enough effect; inconclusive = small, poorly fitted or top-dose-only effect, or another doubt; inactive = no such curve, though single readings can be large; an effect the other way counts as inactive or inconclusive.

For `CC(c1ncncc1F)[C@](O)(Cn1cncn1)c1ccc(F)cc1F` (stereo not given in full), the Potency entry (in [1]; with 3D7; with 7G8; with AS120; in the test on ATS189; with CP185) was “inactive” each time. Moreover, the Potency result in the test on CP191, in the test with CP192, in the test with CP194, in the test on CP201, in the test with CP203 and in the test on CP237 was “inactive” in each case. Further, the Potency entry in the test on CP238, with CP247, in the test with CP286, in the test with DFO2036, in the test on DIV30 and in the test with HB3 was “inactive” each time. Also, the Potency entry in the test with P94_40 is “inactive”. In addition, the figures for the activity, negative = inhibition in test [2] (parasite line A) and in test [2] (parasite line B) were 7.39% and -17.3%, respectively.
With `CC[C@@H](C)C(N)C(=O)O` (stereo not given in full), the Potency result (in [1]; with 3D7; in the test with 7G8; with AS120; with ATS189; with CP185) was “inactive” each time. The Potency entry in the test on CP191, with CP192, in the test on CP194, in the test with CP201, in the test on CP203 and with CP237 was “inactive” in each case. In addition, the Potency entry in the test on CP238, with CP247, in the test with CP286, with DFO2036, in the test with DIV30 and in the test with HB3 was “inactive” in each case. Further, the Potency entry with P94_40 was “inactive”. Further, the activity, negative = inhibition in [2] (parasite line A) was 6.94%; in test [2] (parasite line B), 2.73%.
Take `Cc1cnc(C(=O)O)cn1`: the Potency result (in test [1]; in the test on 3D7; in the test on 7G8; with AS120; in the test with ATS189; in the test on CP185) was “inactive” throughout. Further, the Potency result in the test with CP191, in the test on CP192, with CP194, with CP201, in the test on CP203 and in the test with CP237 was “inactive” throughout. In addition, the Potency result with CP238, with CP247, with CP286, with DFO2036, with DIV30 and in the test on HB3 was “inactive” throughout. Moreover, in the test with P94_40, the Potency result is “inactive”. The results for the activity, negative = inhibition in [2] (parasite line A) and in test [2] (parasite line B) were 9.61% and 7.1%, respectively.
On to `OCC1O[C@@H](O[C@@H]2C(CO)OC(O)C(O)C2O)C(O)C(O)C1O` (stereo not given in full), for which the Potency entry (in test [1]; with 3D7; in the test with 7G8; in the test with AS120; in the test with ATS189; with CP185) was “inactive” in each case. The Potency result with CP191, in the test on CP192, in the test with CP194, in the test with CP201, in the test with CP203 and with CP237 was “inactive” throughout. In addition, the Potency entry in the test on CP238, with CP247, in the test with CP286, in the test with DFO2036, in the test on DIV30 and in the test with HB3 was “inactive” each time. Besides, the Potency entry in the test on P94_40 is “inactive”. In addition, the results for the activity, negative = inhibition in [2] (parasite line A) and in test [2] (parasite line B) were 8.35% and 4.55%, respectively.
`CO/N=C(/C(=O)N[C@@H]1C(=O)N2C(C(=O)O)=C(C[n+]3ccc(N)n3CCO)CS[C@H]12)c1csc(N)n1`: the Potency entry (in test [1]; with 3D7; with 7G8; with AS120; in the test with ATS189; with CP185) was “inactive” each time. The Potency entry with CP191, in the test on CP192, with CP194, in the test with CP201, with CP203 and in the test on CP237 was “inactive” each time. The Potency entry in the test with CP238, with CP247, in the test with CP286, in the test with DFO2036, with DIV30 and in the test with HB3 was “inactive” each time. The Potency entry in the test on P94_40 is “inactive”. Also, the activity, negative = inhibition in test [2] (parasite line A) is 0.303%; in test [2] (parasite line B), 9.51%.
Turning to `CO[C@H]1OC2O[C@@]3(C)CC[C@H]4[C@H](C)CC[C@@H]([C@H]1C)[C@@]24OO3` (stereo not given in full), in test [1], the Potency entry was “inactive”. The Potency in test [2] (parasite line A) was 25.1 nM (active); in [2] (parasite line B) it was 15.8 nM (active); with 3D7, 14.1 nM (active); in the test on 7G8, 2.2 nM (active); in the test with AS120, 22.4 nM (active); in the test on ATS189 it was 14.1 nM (active). In addition, the Potency in the test with CP185 was 31.6 nM (active); with CP191, 11.2 nM (active); with CP192, 37.9 nM (active); in the test on CP194 it was 60.1 nM (active); in the test with CP201, 75.7 nM (active); in the test with CP203, 30.1 nM (active). The Potency was 15.8 nM (active) with CP237; 22.4 nM (active) in the test on CP238; 25.1 nM (active) in the test with CP247; 17.8 nM (active) with CP286; 15.8 nM (active) in the test with DFO2036; 15.1 nM (active) in the test on DIV30. Besides, the Potency in the test on HB3 was 7.9 nM (active); in the test on P94_40, 11.2 nM (active).
As to `Cc1ccc(S(=O)(=O)NC(=O)NC(C)Cc2ccccc2)cc1` (stereo not given), the Potency entry (in test [1]; with 3D7; in the test on 7G8; with AS120; in the test with ATS189; with CP185) was “inactive” in each case. For the same compound, the Potency result in the test on CP191, with CP192, in the test with CP194, in the test with CP201, with CP203 and with CP237 was “inactive” throughout. Also, the Potency entry in the test on CP238, with CP247, in the test with CP286, with DFO2036, with DIV30 and in the test on HB3 was “inactive” each time. Besides, the Potency result with P94_40 was “inactive”. In addition, the figures for the activity, negative = inhibition in [2] (parasite line A) and in [2] (parasite line B) were 7.07% and 4.66%, respectively.
In the case of `C=C1[C@@H]2CC[C@H](C2)C1(C)C`, the Potency entry (in test [1]; in the test with 3D7; in the test on 7G8; with AS120; in the test on ATS189; in the test on CP185) was “inactive” in each case. Moreover, the Potency entry in the test with CP191, in the test on CP192, in the test on CP194, in the test with CP201, in the test with CP203 and in the test on CP237 was “inactive” each time. Besides, the Potency result in the test with CP238, with CP247, in the test on CP286, with DFO2036, in the test on DIV30 and in the test with HB3 was “inactive” in each case. In addition, the Potency entry with P94_40 is “inactive”. Moreover, the activity, negative = inhibition in test [2] (parasite line A) was 10.4%; in test [2] (parasite line B), -2.91%.
As for `C[C@@H]1C(SC2Cn3cnc[n+]3C2)=C(C(=O)[O-])N2C(=O)[C@H]([C@@H](C)O)[C@@H]12` (stereo not given in full), the Potency result (in [1]; with 3D7; with 7G8; in the test on AS120; with ATS189; in the test with CP185) was “inactive” in each case. Also, the Potency entry with CP191, with CP192, in the test on CP194, with CP201, with CP203 and with CP237 was “inactive” in each case. Also, the Potency entry in the test with CP238, in the test with CP247, with CP286, in the test on DFO2036, in the test on DIV30 and in the test on HB3 was “inactive” each time. Moreover, in the test on P94_40, the Potency entry was “inactive”. Further, the figures for the activity, negative = inhibition in [2] (parasite line A) and in [2] (parasite line B) were 6.33% and 11.1%, respectively.
Take `CNC(=O)C(N)CSC(C)C1=C(C)c2cc3[n-]c(cc4nc(cc5[n-]c(cc1n2)c(C)c5CCC(=O)O)C(CCC(=O)O)=C4C)c(C)c3C(C)SCC(N)C(=O)NC.[Fe+2]` (stereo not given): the Potency result (in test [1]; in the test with 3D7; in the test with 7G8; in the test on AS120; in the test with ATS189; with CP185) was “inactive” in each case. In addition, the Potency result in the test on CP191, in the test on CP192, with CP194, in the test with CP201, with CP203 and with CP237 was “inactive” each time. Also, the Potency result in the test with CP238, with CP247, in the test with CP286, with DFO2036, in the test on DIV30 and in the test on HB3 was “inactive” in each case. In addition, the Potency entry with P94_40 is “inactive”. Also, the activity, negative = inhibition is 8.98% in [2] (parasite line A) and -1.36% in test [2] (parasite line B).
